# Results reported in the supplement of paper PMC8728848.
# The entries come from a sample that favours the strongest signals as a whole.
# B1: XTP3-B-MRH2 (Homo sapiens), Q96DZ1 (protein)
# chain: EFLSGSYCFRGGVGWWKYEFCYGKHVHQYHEDKDSGKTSVVVGTWNQEEHIEWAKKNTARAYHLQDDGTQTVRMVSHFYGNGDICDITDKPRQVTVKLKCKESDSPHAVTVYMLEPHSCQYILGVESPVICKILDTA
# How the values were obtained:
# Test in all cases: glycan array binding signal (z-score within array); higher = stronger binding
# Conditions in all cases: glycan notation: IUPAC condensed, linker removed
# [1] = target: GalNAc(b1-4)GlcNAc(b1-2)Man(a1-3)[GalNAc(b1-4)GlcNAc(b1-2)Man(a1-6)]Man(b1-4)GlcNAc(b1-4)GlcNAc
# In short: (§1)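 From the Consortium for Functional Glycomics database, 3228 arrays were curated, keeping only those whose protein sequence was available. Binding is given as a within-array Z-score averaged across arrays sharing a protein sequence and across linkers. Negative Z-scores can be read as non-binding.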
# [2] = target: GalNAc3S(b1-4)[Fuc(a1-3)]GlcNAc
# In short: as §1
# [3] = target: GlcNAc(b1-2)Man(a1-3)[GlcNAc(b1-2)Man(a1-6)]Man(b1-4)GlcNAc(b1-4)[Fuc(a1-6)]GlcNAc
# In short: as §1
# [4] = target: GlcNAc(b1-2)[GlcNAc(b1-6)]Man(a1-6)[GlcNAc(b1-2)Man(a1-3)]Man(b1-4)GlcNAc(b1-4)GlcNAc
# In short: as §1
# [5] = target: GlcNAc(b1-3)Gal(b1-4)GlcNAc(b1-2)[GlcNAc(b1-3)Gal(b1-4)GlcNAc(b1-6)]Man(a1-6)[GlcNAc(b1-3)Gal(b1-4)GlcNAc(b1-2)Man(a1-3)]Man(b1-4)GlcNAc(b1-4)GlcNAc
# In short: as §1
# [6] = target: Kdn(a2-3)Gal(b1-4)[Fuc(a1-3)]GlcNAc
# In short: as §1
# [7] = target: Neu5Ac(a2-3)Gal(b1-3)GlcNAc(b1-6)GalNAc
# In short: as §1
# [8] = target: Neu5Ac(a2-3)Gal(b1-4)GlcNAc(b1-2)[Neu5Ac(a2-3)Gal(b1-4)GlcNAc(b1-4)]Man(a1-3)[GlcNAc(b1-4)][Neu5Ac(a2-3)Gal(b1-4)GlcNAc(b1-2)[Neu5Ac(a2-3)Gal(b1-4)GlcNAc(b1-6)]Man(a1-6)]Man(b1-4)GlcNAc(b1-4)GlcNAc
# In short: as §1
# [9] = target: Neu5Ac(a2-3)Gal(b1-4)GlcNAc(b1-3)Gal(b1-4)[Fuc(a1-3)]GlcNAc
# In short: as §1
# [10] = target: Neu5Ac(a2-6)Gal(b1-4)GlcNAc(b1-2)Man(a1-6)[Gal(b1-4)GlcNAc(b1-2)Man(a1-3)]Man(b1-4)GlcNAc(b1-4)GlcNAc
# In short: as §1
# [11] = target: Neu5Ac(a2-6)Gal(b1-4)GlcNAc(b1-3)Gal(b1-4)GlcNAc(b1-3)GalNAc
# In short: as §1
# [12] = target: Neu5Ac(a2-6)GlcNAc(b1-4)GlcNAc(b1-4)GlcNAc
# In short: as §1
# [13] = target: Neu5Ac(a2-8)Neu5Ac(a2-8)Neu5Ac
# In short: as §1
# [14] = target: Neu5Ac9Ac(a2-3)Gal(b1-4)GlcNAc
# In short: as §1
# [15] = target: Neu5Gc(a2-8)Neu5Ac(a2-3)Gal(b1-4)GlcNAc
# In short: as §1
# [16] = target: Neu5Gc(a2-8)Neu5Gc(a2-3)Gal(b1-4)GlcNAc
# In short: as §1
binder,measurement,setting,value
B1,glycan array binding signal (z-score),[1],-0.025
same,glycan array binding signal (z-score),[2],0.236
same,glycan array binding signal (z-score),[3],-0.201
same,glycan array binding signal (z-score),[4],1.7
same,glycan array binding signal (z-score),[5],0.276
same,glycan array binding signal (z-score),[6],-0.353
same,glycan array binding signal (z-score),[7],1.44
same,glycan array binding signal (z-score),[8],-1.25
same,glycan array binding signal (z-score),[9],-0.481
same,glycan array binding signal (z-score),[10],-0.687
same,glycan array binding signal (z-score),[11],-0.693
same,glycan array binding signal (z-score),[12],0.385
same,glycan array binding signal (z-score),[13],0.237
same,glycan array binding signal (z-score),[14],-0.6
same,glycan array binding signal (z-score),[15],0.283
same,glycan array binding signal (z-score),[16],2.85
